# Only a selection was taken, and hits are over-represented in it overall.
# PDI inh: inhibitors of human PDI, primary screen, biochemical, turbidity, single point, plate reader; AID 588391, 2011; 350,000 compounds, 0.052% hits; inhibition, % at 10 µM; Protein disulfide-isomerase (Homo sapiens), P07237; PDI insulin aggregation turbidity, A650, 90 min;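 active = mean inhibition across replicates of 30% or more, whatever share of single replicates reach that level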
# ARNT-TACC3 inh: disruptors of ARNT/TACC3 protein interaction, primary screen, biochemical, AlphaScreen, single concentration | Transforming acidic coiled-coil-containing protein 3 (Homo sapiens), Q9Y6A5 | AlphaScreen His-ARNT PAS-B/GST-TACC3 binding, luminescence; TACC3 fragment carries E629A point mutation | 390,000 compounds, 0.66% hits | inhibition, % at 9.99 µM;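 active = mean inhibition of replicates at least 50% and at least half of replicates each reaching 50%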;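 also: 0% = complete ARNT plus TACC3 wells and 100% = ARNT alone without TACC3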
# ERp5 inh: inhibitors of ERp5-driven insulin aggregation, primary screen, biochemical, turbidity, absorbance 650 nm, single point; Protein disulfide-isomerase A6 (Homo sapiens), Q15084; 90 min; inhibition, % at 9.99 µM; 350,000 compounds, 0.05% hits; AID 651711, 2012;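 active = mean replicate inhibition above about 25%, with every replicate also reaching it, limit read from the data, passing the limit was not always enough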
# CendR NRP1 mod: modulators of CendR peptide binding to NRP-1, primary screen, biochemical, fluorescence polarization, uHTS; Neuropilin-1 (Homo sapiens), O14786; FAM-RPARPAR peptide binding to NRP-1; inhibition, % at 25 µM; 360,000 compounds, 0.85% hits; AID 602438, 2012;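 active = inhibition or corrected inhibition above about 18%, plus a signal ratio from 0.5 to 1.5, limit read from the data, passing the limit was not always enough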
# PglD inh: C. jejuni PglD acetyltransferase inhibitors, primary screen, biochemical, DTNB colorimetric, single point | AID 602405, 2012 | inhibition, % at 12.5 µM | UDP-N-acetylbacillosamine N-acetyltransferase PglD (Campylobacter jejuni) | 360,000 compounds, 0.098% hits | purified PglD enzyme, DTNB colorimetric CoA detection; in the data active = inhibition above about 16%, passing the limit was not always enough
# ALR H2O2 inh: inhibitors of human ALR sulfhydryl oxidase, primary screen, biochemical, H2O2 detection, HRP-luminol luminescence, single point | purified ALR, DTT oxidation | 290,000 compounds, 3.8% hits | inhibition, % (no concentration beside the values) | FAD-linked sulfhydryl oxidase ALR (Homo sapiens), P55789;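 active = mean replicate inhibition above about 79%, with every replicate also reaching it, limit read from the data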
# Target sequence (P55789 whole entry, looked up): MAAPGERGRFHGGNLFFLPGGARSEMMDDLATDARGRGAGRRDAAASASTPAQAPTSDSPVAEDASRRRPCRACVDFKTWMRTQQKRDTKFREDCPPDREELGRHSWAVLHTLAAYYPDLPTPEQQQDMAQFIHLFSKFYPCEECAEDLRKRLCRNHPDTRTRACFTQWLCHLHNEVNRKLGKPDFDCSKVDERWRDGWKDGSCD
# Active calls of the source: *; u = inconclusive; x = no result given.
SMILES,PDI inh,ARNT-TACC3 inh,ERp5 inh,CendR NRP1 mod,PglD inh,ALR H2O2 inh
Clc1nc(-c2cccnc2)nc2scc(-c3ccccc3)c12,6.2,-0.5,1.4,-10.0,x,96.7*
O=C(c1cccc(-c2ccc(O)cc2)c1)N1CCOCC1,1.1,-7.2,x,-3.0,1.4,99.3*
C[C@H](CO)N1C[C@H](C)[C@@H](CN(C)C(=O)NC2CCCCC2)Oc2c(NC(=O)NC3CCCCC3)cccc2C1=O,x,-5.5,-8.0,x,3.7,x
CC(=O)c1ccc(S(=O)(=O)Nc2ccc(N3CCOCC3)cc2)cc1,-4.3,-7.0,0.2,14.2,1.9,33.8
CN1CCCNc2nc3ccccc3nc21,1.6,-2.8,6.6,-75.3,1.7,80.0*
C=CCn1c(C)csc1=Nc1ccc(C(C)=O)cc1,2.4,1.5,-10.7,-16.4,x,16.2
C[C@H](CO)N1C[C@H](C)[C@H](CN(C)C(=O)c2ccncc2)Oc2cc(/C=C/c3ccccc3)ccc2S1(=O)=O,x,7.2,5.9,x,-1.5,x
COc1cccc(N2CCN(S(=O)(=O)c3cccc4cccnc34)CC2)c1,-3.5,-3.6,2.0,11.0,x,94.5*
CCOc1cccc(/C=C2\NC(=S)N(c3ccccc3)C2=O)c1O,5.3,-3.2,3.2,-2.9,-7.8,u
COc1ccc(N2CCN(CC(=O)NC(C)c3ccccc3)CC2)cc1 (stereo unspecified),15.8,-1.4,1.5,-6.2,6.2,95.1*
C[C@H]1CCCCO[C@@H](CN(C)CC2CCCCC2)[C@@H](C)CN([C@@H](C)CO)C(=O)c2cc(NC(=O)NC3CCCCC3)ccc2O1,x,-2.8,x,x,-7.5,x
COc1ccc(S(=O)(=O)N(C)C[C@H]2Oc3ccc(NS(C)(=O)=O)cc3C(=O)N([C@@H](C)CO)C[C@@H]2C)cc1,x,-3.0,5.8,x,2.9,x
C=CCNC(=O)[C@H]1[C@@H]2C(=O)O[C@@H](c3ccccc3)[C@@H](c3ccccc3)N2[C@@H](c2ccc(O)cc2)[C@]12C(=O)N(C(=O)OCCOC)c1ccc(C#CC3(O)CCCCCC3)cc12,x,9.2,-0.5,x,-10.8,x
O=C(O)/C=C/c1cn(Cc2ccccc2)nc1-c1ccc(Cl)cc1,0.9,-2.2,0.0,1.1,6.9,94.7*
Nc1ccc2c(c1)OCCOCCOCCOCCOCCO2,-1.4,15.1,5.2,7.3,x,98.5*
COc1cc(/C=C2/C(=O)NN(c3ccccc3)C2=O)cc(Br)c1O,-10.6,0.8,4.7,-101.8,2.6,98.5*
Cc1cc(/C=C2\C(=N)N3N=CSC3=NC2=O)c(C)n1Cc1ccccc1,17.6,-1.8,1.6,-4.5,-10.6,88.4*
Oc1ccc(/C(Cc2ccccn2)=N\Nc2ccccc2)c(O)c1,1.1,9.6,0.7,-3.1,x,99.0*
CCCC#Cc1cnc2c(c1)C(=O)N([C@H](C)CO)C[C@H](C)[C@H](CN(C)C(=O)c1ccc(F)cc1)O2,x,3.0,-3.1,x,-1.3,x
CCCNC(=O)Nc1ccc2c(c1)C(=O)N(C)C[C@@H](OC)[C@H](C)CN(C(=O)C1CCC1)[C@H](C)CO2,x,-10.6,-5.4,x,-0.2,x
COc1cc(/C(C)=N/NC(=O)CSc2nc3ccccc3[nH]2)ccc1O,-2.5,15.3,-1.5,-6.6,-1.4,99.3*
CC(C)c1nnc(NC(=O)c2cnccn2)s1,-5.7,49.6*,x,-13.1,5.1,-3.7
C[C@@H]1CCCCO[C@H](CN(C)C(=O)Nc2ccc3c(c2)OCO3)[C@@H](C)CN([C@H](C)CO)C(=O)c2cc(NS(C)(=O)=O)ccc2O1,x,-0.2,3.5,x,1.1,x
Cc1ccc(C(=O)CSC2=C(C#N)C(c3ccco3)C3=C(CCCC3=O)N2)cc1 (stereo unspecified),0.6,0.9,x,1.5,2.9,99.1*
CC(=O)c1ccc(NC(=O)/C(=C\c2ccccc2)NC(=O)/C=C/c2ccccc2)cc1,-5.8,-3.9,x,10.9,x,-10.0
CCCN(C)C[C@H]1Oc2ncc(C#CCN(C)C)cc2C(=O)N([C@H](C)CO)C[C@@H]1C,x,0.5,-1.4,x,0.7,x
Cc1ccccc1-c1nc(CS(=O)CC(=O)NCCCN(C)c2ccccc2)c(C)o1 (stereo unspecified),3.1,3.9,-4.6,3.4,-1.6,99.4*
CC(C)c1ccc(NC2CCCN(C(=O)c3ccc(Cn4cnnn4)cc3)C2)cc1 (stereo unspecified),5.1,3.5,8.8,4.3,1.5,58.6
